Laboratory results from ChEMBL document CHEMBL4513141, “CO-ADD screening of NIH (USA) - Clinical Collection” (2021).
Entries with a potency or affinity are not part of this list.

Tests used:
Staphylococcus aureus = settings: Concentration 20 uM; ASSAY_TEST Inhibition of Bacterial Growth; detection method Absorption (OD600); MEDIA CAMHB; plate type 384well; NBS; CORNING #3640; time 18 hr
Escherichia coli = settings: Concentration 20 uM; ASSAY_TEST Inhibition of Bacterial Growth; detection method Absorption (OD600); MEDIA CAMHB; plate type 384well; NBS; CORNING #3640; time 18 hr

## Cc1cnc(NC(=O)C2=C(O)c3ccccc3S(=O)(=O)N2C)s1 [MELOXICAM]
Staphylococcus aureus
  Inhibition: -0.24%
Escherichia coli
  Inhibition: 7.37%

## CCN(Cc1ccncc1)C(=O)C(CO)c1ccccc1 (stereo not drawn) [TROPICAMIDE]
Staphylococcus aureus
  Inhibition: 7.97%
Escherichia coli
  Inhibition: 5.49%

## CS(=O)(=O)c1ccc(-c2cc(Br)sc2-c2ccc(F)cc2)cc1 [DUP-697]
Staphylococcus aureus
  Inhibition: 14.13%
Escherichia coli
  Inhibition: -0.37%

## COC(=O)C1=C(C)NC(C)=C(C(=O)OC(C)C)C1c1cccc2nonc12 (stereo not drawn) [ISRADIPINE]
Staphylococcus aureus
  Inhibition: 14.31%
Escherichia coli
  Inhibition: -0.09%

## CC1Cc2ccccc2N1NC(=O)c1ccc(Cl)c(S(N)(=O)=O)c1 (stereo not drawn) [INDAPAMIDE]
Staphylococcus aureus
  Inhibition: 5.44%
Escherichia coli
  Inhibition: -0.79%

## CCC(=O)OCC(=O)[C@@]1(OC(=O)CC)[C@@H](C)C[C@H]2[C@@H]3CCC4=CC(=O)C=C[C@]4(C)[C@@]3(Cl)[C@@H](O)C[C@@]21C [BECLOMETHASONE DIPROPIONATE]
Staphylococcus aureus
  Inhibition: 4.92%
Escherichia coli
  Inhibition: -8.75%

## CC(N)(Cc1ccc(O)c(O)c1)C(=O)O (stereo not drawn) [METHYLDOPA (RACEMIC)]
Staphylococcus aureus
  Inhibition: -29.5%
Escherichia coli
  Inhibition: 7.2%

## CC[C@]1(O)C[C@@H]2CN(CCc3c([nH]c4ccccc34)[C@@](C(=O)OC)(c3cc4c(cc3OC)N(C)[C@H]3[C@@](O)(C(N)=O)[C@H](O)[C@]5(CC)C=CCN6CC[C@]43[C@@H]65)C2)C1.O=S(=O)(O)O [VINDESINE SULFATE]
Staphylococcus aureus
  Inhibition: 2.71%
Escherichia coli
  Inhibition: 3.57%

## CCCCNc1cc(C(=O)O)cc(S(N)(=O)=O)c1Oc1ccccc1 [BUMETANIDE]
Staphylococcus aureus
  Inhibition: 10.97%
Escherichia coli
  Inhibition: 5.78%

## C[C@@H]1C[C@H]2[C@@H]3CCC4=CC(=O)C=C[C@]4(C)[C@@]3(F)[C@@H](O)C[C@]2(C)[C@H]1C(=O)CO [DESOXIMETASONE]
Staphylococcus aureus
  Inhibition: 0.95%
Escherichia coli
  Inhibition: 7.14%

## NC(Cc1cc(I)c(Oc2ccc(O)c(I)c2)c(I)c1)C(=O)O (stereo not drawn) [RATHYRONINE]
Staphylococcus aureus
  Inhibition: 11.14%
Escherichia coli
  Inhibition: 4.17%

## CNCCC=C1c2ccccc2CCc2ccccc21.Cl [NORTRIPTYLINE HYDROCHLORIDE]
Staphylococcus aureus
  Inhibition: 3.19%
Escherichia coli
  Inhibition: 4.29%

## NS(=O)(=O)c1cc2c(cc1Cl)NCNS2(=O)=O [HYDROCHLOROTHIAZIDE]
Staphylococcus aureus
  Inhibition: 6.38%
Escherichia coli
  Inhibition: -0.12%

## CC(=O)OCC(=O)[C@@]1(O)CC[C@H]2[C@@H]3C[C@H](C)C4=CC(=O)C=C[C@]4(C)[C@H]3[C@@H](O)C[C@@]21C [METHYLPREDNISOLONE ACETATE]
Staphylococcus aureus
  Inhibition: 6.17%
Escherichia coli
  Inhibition: -0.44%

## C[C@H]1C[C@@H]2[C@H]([C@@H](O)C[C@@]3(C)[C@H]2CC[C@]3(O)C(=O)CO)[C@@]2(C)C=CC(=O)C=C12 [METHYLPREDNISOLONE]
Staphylococcus aureus
  Inhibition: 7.4%
Escherichia coli
  Inhibition: 5%

## CCN(CC)C(=O)[C@]1(c2ccccc2)C[C@@H]1CN.Cl [1R,2S-MILNACIPRAN HYDROCHLORIDE]
Staphylococcus aureus
  Inhibition: 5.25%
Escherichia coli
  Inhibition: 4.64%

## Nc1nc2c(ncn2COCCO)c(=O)[nH]1 [ACYCLOVIR]
Staphylococcus aureus
  Inhibition: -22.02%
Escherichia coli
  Inhibition: 4.79%

## Cl.O=C1CN2Cc3c(ccc(Cl)c3Cl)N=C2N1 [ANAGRELIDE HYDROCHLORIDE]
Staphylococcus aureus
  Inhibition: 11.06%
Escherichia coli
  Inhibition: 7.21%

## NS(=O)(=O)c1cc2c(cc1C(F)(F)F)NC(Cc1ccccc1)NS2(=O)=O (stereo not drawn) [BENDROFLUMETHIAZIDE]
Staphylococcus aureus
  Inhibition: 4.68%
Escherichia coli
  Inhibition: -3.75%

## CCCc1nc(C(C)(C)O)c(C(=O)OCc2oc(=O)oc2C)n1Cc1ccc(-c2ccccc2-c2nnn[nH]2)cc1 [OLMESARTAN MEDOXOMIL]
Staphylococcus aureus
  Inhibition: 10.76%
Escherichia coli
  Inhibition: -6.4%

## Cc1cccc(Nc2ccncc2S(=O)(=O)NC(=O)NC(C)C)c1 [TORSEMIDE]
Staphylococcus aureus
  Inhibition: 4.19%
Escherichia coli
  Inhibition: 6.8%

## CCOc1cc(N)c(Cl)cc1C(=O)NCC1CN(Cc2ccc(F)cc2)CCO1.O=C(O)CC(O)(CC(=O)O)C(=O)O (stereo not drawn) [MOSAPRIDE CITRATE]
Staphylococcus aureus
  Inhibition: 10.04%
Escherichia coli
  Inhibition: 3.47%

## CC(=O)O[C@]1(C(C)=O)CC[C@H]2[C@@H]3C=C(C)C4=CC(=O)CC[C@]4(C)[C@H]3CC[C@@]21C [MEGESTROL ACETATE]
Staphylococcus aureus
  Inhibition: 14.19%
Escherichia coli
  Inhibition: 0.92%

## CC(C)Cc1ccc(C(C)C(=O)O)cc1 (stereo not drawn) [IBUPROFEN]
Staphylococcus aureus
  Inhibition: -8.87%
Escherichia coli
  Inhibition: 0.37%
